Rows were chosen to be rich in hits. Some 5.9% of all compounds tested hit in one or more screens of this group.
KB-V1 MDR tox: KB-V1 MDR subline cytotoxicity | KB-V1 MDR cells viability, CellTiter-Glo, 72 h | Potency, µM (top dose mostly 46.1 µM), most hits filed as cytotoxic | hit rate 3.4% among 400,000 | AID 1347076; also: % is scaled to controls: 0 for no effect and ±100 for the full control effect; nearly all actives have a fitted effect of over 60% in size
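Cytotoxicity via CellTiter-Glo luminescence after 72 h compound exposure at 37 degrees C. Cells: drug-selected KB-V1 line, DMEM phenol-red free plus 10% FBS. Compounds tested at multiple concentrations; normalized data fitted to concentration-effect curves.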
HepG2 viability: counter-screen for TGF-b inhibitors: cytotoxicity in HepG2 cells. AID 588856. HepG2 CAGA-GFP viability, ATP luminescence, 18 h. Potency, µM (highest dose often 46.1 µM), for inactives: at the highest dose activity change, negative = cytotoxicity, hits mostly cytotoxic. hit rate 0.76% among 410,000
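HepG2 CAGA-GFP cells (1000/well, DMEM with 1% FBS) received compound, then TGF-beta at 500 pg/mL final, and were incubated 18 hours at 37 degrees C. Viability was read by CellTiter-Glo luminescence. Media-only wells were set as complete cell-killing and DMSO as no toxicity.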
ATXN2 expr inh: inhibitors of ATXN2 expression; HEK-293 ATXN2-luciferase reporter, luminescence, 24 h; Potency, µM (top dose mostly 57 µM), for the others: top-dose activity change, negative = inhibition, actives largely listed as inhibitors; hit rate 0.72% among 360,000; also: % is scaled to controls: 0 for no effect and ±100 for the full control effect; nearly all actives have a fitted effect of over 55% in size
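ATXN2-luciferase reporter cells (luciferase flanked by upstream and downstream ATXN2 gene portions) were treated 24 h at 37 °C with compounds at up to 57 uM. SteadyGlo luminescence gave expression; GF-AFC fluorescence gave viability.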
TGFb inhibitor: blocks TGF-b signaling; HepG2 CAGA-GFP TGF-b/SMAD3 reporter, GFP fluorescence, 18 h; TGF-beta stimulated, 500 pg/mL final; Potency, µM (titrated, usually from 46.1 µM), for the others: at the highest dose activity, negative = inhibition, usual class: inhibitors; hit rate 1.2% among 410,000; also: % is scaled to controls: 0 for no effect and ±100 for the full control effect; nearly all actives have a fitted effect of over 65% in size
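TGF-beta reporter screen: HEPG2 CAGA-GFP, 1% FBS, 500 pg/mL TGF-beta final, 18 h; per-cell GFP summed per well; curves fitted and categorized by class.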
S2 tox: viability counter-screen for ATXN expression inhibitors; S2 cells (HEK-293 line with an ATXN2-luciferase reporter) viability, CellTiter-Fluor protease fluorescence, 24 h; Potency, µM (top dose mostly 56.7 µM), hits mostly cytotoxic; hit rate 0.49% among 400,000; also: nearly all actives have a fitted effect of over 40% in size
KB-3-1 tox: KB-3-1 parental cell cytotoxicity | KB-3-1 viability, CellTiter-Glo ATP luminescence, 72 h | Potency, µM (highest dose often 46.1 µM), hits mostly cytotoxic | hit rate 1.4% among 400,000; also: % is scaled to controls: 0 for no effect and ±100 for the full control effect; nearly all actives have a fitted effect of over 60% in size
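KB-3-1 parental drug-naive adenocarcinoma cells in DMEM/10% FBS, incubated 72 h at 37 C with pin-transferred compounds across a concentration series. Viability by CellTiter-Glo luminescence; concentration-response curves fitted after normalization.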
* hit, by the source's call; i = inactive; ? = inconclusive; . = no result given; ! = not confirmed by another sample. Calls follow the shape of the dose curve; as a rule, active = well fitted curve in the direction sought with a large enough effect; inconclusive = small, poorly fitted or top-dose-only effect, or another doubt; inactive = no such curve, though single readings can be large; an effect the other way counts as inactive or inconclusive. Potency is read from the fitted curve at half-maximal effect.

SMILES	KB-V1 MDR tox	HepG2 viability	ATXN2 expr inh	TGFb inhibitor	S2 tox	KB-3-1 tox
O=[N+]([O-])c1ccc(-n2nnnc2-c2ccccc2)cc1	i	1%	.	-4%	i	i
Cc1ccccc1OCCn1c(=N)n(C(C)C)c2ccccc21	.	-87%	.	?	.	.
COC(=O)c1ccc(CC2(C)C(=O)Nc3ccc(-c4cccc(C(F)(F)F)c4)cc32)o1 (centres undefined)	?	22µM*	?	?	32µM*	?
COc1cc(OC)c(OC)cc1CN1CCc2nc(Nc3ccc4c(c3)OCCO4)ncc2C1	i	-12%	-1%	-21%	.	i
C#C[C@]1(O)CC[C@H]2[C@@H]3CCc4cc(OC)ccc4[C@H]3CC[C@@]21C	i	-21%	2%	0%	i	i
CSc1cc2c(s1)c1cnn(Cc3cccc(N)c3)c(=O)c1n2C	i	.	.	.	.	i
CN(C)C(=O)c1ccc(N=Nc2c(O)c3ccccc3[nH]c2=O)cc1	?	11µM*	-34%	15%	?	i
Cc1ccc(C(=O)N2c3ccccc3N(Cc3ccccc3)C(=O)C2(C)C)cc1	6.5µM*	-30%	?	?	i	i
Cc1c(C(=O)Nc2ccc(F)c(F)c2)oc2ccc(S(=O)(=O)N3CCCCC3)cc12	7.3µM*!	-10%	?	?	?	i
CCOc1ccc(-n2c(Cc3ccccc3)nnc2SCc2nc(-c3cccs3)no2)cc1	?	-14%	?	?	?	i
CCc1nnc2c(Nc3cccc(F)c3)nc3ccc(C(=O)c4ccccc4)cc3n12	9.2µM*	2%	-16%	-3%	i	?
C[C@]12CC[C@@H]3c4ccc(O)cc4C[C@@H](CCCCCCCCCS(=O)CCCC(F)(F)C(F)(F)F)[C@H]3[C@H]1CC[C@H]2O (some centres undefined)	.	.	-7%	.	.	.
CCOC(=O)c1c(C)[nH]c(C(=O)COC(=O)c2ccc(O)cc2)c1C	?	8%	-3%	28%	i	i
COc1ccc(-n2ncc(C(=O)N3CCN(Cc4ccccc4)CC3)c2C2CCN(C(=O)OC(C)(C)C)CC2)cc1	i	-5%	.	-5%	.	i
CCN1CCN(c2oc(-c3ccc(COc4ccccc4C)o3)nc2C#N)CC1	i	-32%	-30%	35%	i	21µM*
CC(C)NC(=O)C1(C)CN(S(C)(=O)=O)CC(=O)N1CC(F)(F)F (centres undefined)	i	.	.	.	.	i
CCOCCCNC(=O)Cn1ncc2c([nH]c3ccc(C)cc32)c1=O	.	-23%	.	.	.	.
C=C(NC(=O)C(=C)NC(=O)c1csc(C2=NC3c4csc(n4)C4NC(=O)c5csc(n5)C(C(C)(O)C(C)O)NC(=O)C5CSC(=N5)/C(=C/C)NC(=O)C(C(C)O)NC(=O)c5csc(n5)C3(CC2)NC(=O)C(C)NC(=O)C(=C)NC(=O)C(=C)NC(=O)C(C(C)C)NC2C=Cc3c(C(C)O)cc(nc3C2O)C(=O)OC4C)n1)C(N)=O (centres undefined)	?	0%	?	8.9µM*	2.7µM*	?
O=C(CSc1nc2ccccc2s1)N1c2ccccc2Sc2ccccc21	21µM*	-2%	-15%	-3%	i	?
Cc1ccc(CSc2cn(CCNC(=O)c3cccs3)c3ccccc23)cc1	i	-24%	?	?	?	?
COCCNC(=S)N1CCN(c2nc(-c3ccccc3)cs2)CC1	i	-13%	-37%	?	i	i
Cc1ccc(C(C[N+](=O)[O-])c2c(N)n(C)c(=O)n(C)c2=O)cc1 (centres undefined)	?	-90%	-19%	?	?	16µM*
CCOC(=O)Nc1ccc2c(c1)C(=NO)c1ccccc1-2	8.2µM*	-23%	19%	0%	?	?
O=C(CCl)Nc1ccc(-c2ccccc2)cc1	?	11µM*	.	?	10µM*	?
CO/N=C\CC(=O)Nc1ccc(Cl)c(Cl)c1	?	-2%	-11%	-6%	i	7.3µM*
SMILES	KB-V1 MDR tox	HepG2 viability	ATXN2 expr inh	TGFb inhibitor	S2 tox	KB-3-1 tox
Cc1cccc(NC(=O)c2c(Br)sc3c2CCCC3)c1	i	-35%	7%	?	i	i
Cc1cccc(NC(=O)c2c(C)oc3ncnc(N4CCCCC4)c23)c1C	.	-14%	.	-18%	.	.
O=C(NC1CC1)c1ccc(S(=O)(=O)NC2CCCCCC2)cc1	16µM*	-15%	-2%	4%	i	i
O=c1[nH]c(=S)[nH]c2n[nH]nc12	i	-12%	.	-1%	.	i
O=c1cc(-c2ccccc2)cc(-c2ccccc2)n1O	i	-8%	14µM*	?	16µM*	i
COc1cc(/C=N/O)cc(Br)c1OCc1ccc(Cl)cc1	i	13µM*	?	?	i	i
CC(=O)Nc1ccc(S(=O)(=O)N(C)S(=O)(=O)c2ccc(F)cc2)cc1	16µM*	5%	4%	?	i	i
COc1ccc(C(=O)O/N=C(\N)c2ccccn2)cc1	i	-42%	11µM*	6%	i	?
COc1ccc(C(=O)C(C)Oc2cccc(NC(=O)c3cccc([N+](=O)[O-])c3)c2)cc1 (centres undefined)	2.3µM*	4%	-6%	-19%	i	i
N#Cc1ccc(-c2nc3c4ccccc4ccn3c2Cc2cccc(Cl)c2)cc1	i	-21%	9%	?	i	i
CSc1nc(C(=O)NCc2nc(-c3cccc(NC(=O)c4ccc(C)s4)c3)oc2C)cs1	.	.	.	.	i	.
CCCC1NC(=O)c2cc3ccccc3cc2-n2c1nc1cc(F)ccc1c2=O (centres undefined)	i	-21%	-38%	-15%	?	i
Cc1ccccc1OCCSc1nnc(-c2ccc([N+](=O)[O-])cc2)o1	i	-16%	-2%	-19%	i	i
O=C(Cn1cc(S(=O)(=O)Cc2ccccc2Cl)c2ccccc21)Nc1cccc(C(F)(F)F)c1	?	16µM*	.	?	.	?
COc1ccccc1C(=O)Nc1ccc(-c2nc3cc(C)cc(C)c3o2)cc1	i	-1%	6%	18%	i	i
CC(=O)c1ccccc1-c1ccc2c(c1)CC(CNC(=O)Cc1c[nH]c3ccccc13)O2 (centres undefined)	.	.	.	.	i	.
Cc1ccc(CNC(=O)C2CCCN(c3nn4cc(-c5ccc(C)cc5)nc4s3)C2)cc1 (centres undefined)	i	6%	.	-12%	.	i
COc1cccc(Cc2nc3ccccc3nc2SCC(=O)N2CCCCC2C)c1 (centres undefined)	?	-29%	?	11µM*	?	?
Cc1ccc(-c2c(C(=O)NCCc3ccc(Cl)cc3)oc(=O)c3ccccc23)cc1	i	-2%	-38%	11µM*	i	?

Screening results (PubChem)
